Results taken from PubChem BioAssay (NCI).
About 79,000 compounds went through this panel and 15% of them were active in at least one assay; those are over-represented in the sample as a whole. Activity calls are given as the source filed them. Cut-off read from the data, not from the text of the source: active = growth inhibition above about 70%; inactive = the rest.

Key:
[1] = NCI Yeast Anticancer Drug Screen. Data for the rad52 strain (AID 147);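 note: 0% = growth of vehicle-treated control cultures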; conditions: S. cerevisiae rad52 mutant growth inhibition, hits give high values
Outline: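 Vehicle-treated cultures served as the reference for growth inhibition of compound-exposed yeast bearing a DNA repair mutation.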

[2] = NCI Yeast Anticancer Drug Screen. Data for the wt1 strain (AID 149);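 note: 0% = growth of vehicle-treated wt1 cultures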; conditions: S. cerevisiae wt1 strain (SPY 50644) growth inhibition, hits give high values
Outline: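 Using yeast strain wt1, compound-induced growth inhibition was determined against vehicle-treated cultures.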

[3] = NCI Yeast Anticancer Drug Screen. Data for the rad50EPP+ strain (AID 151);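 note: 0% = growth of vehicle-treated control cultures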; conditions: S. cerevisiae rad50 mutant strain, hits give high values
Outline: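 In this screen, rad50EPP+ yeast were exposed to compounds. Growth inhibition was scored against vehicle-treated controls.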

[4] = NCI Yeast Anticancer Drug Screen. Data for the mgt1 strain (AID 153); conditions: S. cerevisiae mgt1 mutant growth inhibition, hits give high values
Outline: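 mgt1 strain exposed; growth vs vehicle control recorded as inhibition.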

[5] = NCI Yeast Anticancer Drug Screen. Data for the rad50 strain (AID 155);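 note: 0% = growth of vehicle-only cultures of the same strain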; conditions: S. cerevisiae rad50 strain growth inhibition, hits give high values
Outline: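 Relative growth inhibition (compound vs vehicle) was measured in yeast with a defined repair-gene alteration.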

[6] = NCI Yeast Anticancer Drug Screen. Data for the mec2-1 strain (AID 157); conditions: S. cerevisiae mec2-1 strain, hits give high values
Outline: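 Vehicle-treated cultures served as reference for growth inhibition of compound-exposed mec2-1 yeast.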

[7] = NCI Yeast Anticancer Drug Screen. Data for the rad14 strain (AID 159);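 note: 0% = growth of vehicle-treated control cultures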; conditions: S. cerevisiae rad14 strain growth inhibition, hits give high values
Outline: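 Screen for anticancer potential: a yeast strain altered in DNA damage repair is grown with compound, and reduced growth is quantified against vehicle controls.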

[8] = NCI Yeast Anticancer Drug Screen. Data for the sgs1 mgt1 strain (AID 161);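 note: 0% = growth of cultures given vehicle only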; conditions: S. cerevisiae sgs1 mgt1 strain, hits give high values
Outline: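 Inhibition of yeast growth, normalised to vehicle-treated controls, is reported for a strain bearing genetic alterations in DNA damage repair.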

[9] = NCI Yeast Anticancer Drug Screen. Data for the CLN2oe strain (AID 163);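 note: 0% = growth of vehicle-only control cultures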; conditions: S. cerevisiae CLN2oe strain, hits give high values
Outline: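 Inhibition relative to vehicle-treated yeast is reported. Cells: strain with genetic alteration in cell-cycle control, grown with compound.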

[10] = NCI Yeast Anticancer Drug Screen. Data for the cln2 rad14 strain (AID 165);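 note: 0% = growth equal to vehicle treated cultures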; conditions: S. cerevisiae cln2 rad14 strain, hits give high values
Outline: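 Each compound was tested on cln2 rad14 yeast. Inhibition of growth was calculated against vehicle-exposed controls.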

[11] = NCI Yeast Anticancer Drug Screen. Data for the bub3 strain (AID 167); conditions: S. cerevisiae bub3 mutant strain, hits give high values
Outline: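 Screening used yeast with an engineered genetic alteration affecting cell cycle control. Compound-exposed cultures were compared with vehicle cultures, and reduced growth was taken as inhibition.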

[12] = NCI Yeast Anticancer Drug Screen. Data for the wt2 strain (AID 169);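 note: 0% = growth of vehicle-treated yeast cultures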; conditions: S. cerevisiae wt2 strain growth inhibition, hits give high values
Outline: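 Inhibition of yeast growth was determined after compound treatment, normalised to controls receiving only vehicle.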

[13] = NCI Yeast Anticancer Drug Screen. Data for the mlh1 strain (AID 171);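 note: 0% = growth of vehicle-treated control cultures of the same strain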; conditions: S. cerevisiae mlh1 strain growth inhibition, hits give high values
Outline: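 Vehicle-normalised growth inhibition of a repair- or checkpoint-altered yeast strain following compound treatment.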

[14] = NCI Yeast Anticancer Drug Screen. Data for the sgs1 strain (AID 173);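 note: 0% = growth of vehicle-only control cultures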; conditions: S. cerevisiae sgs1 mutant, hits give high values
Outline: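 Screen format: yeast with repair or checkpoint alterations, compound exposure, growth read relative to vehicle.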

[15] = NCI Yeast Anticancer Drug Screen. Data for the mlh1 rad18 strain (AID 175); conditions: S. cerevisiae mlh1 rad18 strain growth inhibition, hits give high values
Outline: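 Vehicle-treated cultures served as the reference for growth inhibition in a yeast strain carrying DNA damage repair alterations exposed to each compound.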

[16] = NCI Yeast Anticancer Drug Screen. Data for the rad18 strain (AID 177); conditions: S. cerevisiae rad18 mutant growth inhibition, hits give high values
Outline: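 Test articles were incubated with altered yeast defective in DNA damage repair. Results are given as inhibition of growth versus vehicle.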

[17] = at 5.0 µM (retest, dose inferred, filed as 0.5)
[18] = at 50.0 µM (retest, dose inferred, filed as 5.0)

Measured: growth inhibition

Cc1ccc2c(ccc(/C=C/c3ccc(O)c4ncccc34)[n+]2C)c1
inactive: [1]; at 1.2 µM 17% | [1]; at 3.7 µM 46% | [2]; at 1.2 µM 4% | [2]; at 3.7 µM 30% | [3]; at 1.2 µM 3% | [3]; at 3.7 µM 27% | [3]; at 11.0 µM 60% | [4]; at 1.2 µM 8% | [4]; at 3.7 µM 40% | [5]; at 1.2 µM 1% | [5]; at 3.7 µM 41% | [5]; [17] 40% | [6]; at 1.2 µM 10% | [6]; at 3.7 µM 37% | [6]; [17] 43% | [7]; at 1.2 µM -15% | [7]; at 3.7 µM 37% | [8]; [17] 23% | [9]; at 1.2 µM -6% | [9]; at 3.7 µM 18% | [10]; [17] 17% | [11]; at 1.2 µM 18% | [11]; at 3.7 µM 33% | [11]; [17] 10% | [12]; at 1.2 µM -16% | [12]; at 3.7 µM 2% | [12]; at 11.0 µM 53% | [13]; at 1.2 µM 15% | [13]; at 3.7 µM 60% | [14]; at 1.2 µM 18% | [14]; at 3.7 µM 45% | [15]; [17] 58%
active: [1]; at 11.0 µM 89% | [1]; at 33.0 µM 94% | [1]; at 100.0 µM 81% | [2]; at 11.0 µM 85% | [2]; at 33.0 µM 94% | [2]; at 100.0 µM 81% | [3]; at 33.0 µM 87% | [3]; at 100.0 µM 79% | [4]; at 11.0 µM 84% | [4]; at 33.0 µM 95% | [4]; at 100.0 µM 82% | [5]; at 11.0 µM 88% | [5]; at 33.0 µM 93% | [5]; [18] 93% | [5]; at 100.0 µM 74% | [6]; at 11.0 µM 89% | [6]; at 33.0 µM 93% | [6]; [18] 94% | [6]; at 100.0 µM 77% | [7]; at 11.0 µM 90% | [7]; at 33.0 µM 94% | [7]; at 100.0 µM 77% | [8]; [18] 98% | [8]; at 50.0 µM 82% | [9]; at 11.0 µM 78% | [9]; at 33.0 µM 90% | [9]; at 100.0 µM 77% | [10]; [18] 95% | [10]; at 50.0 µM 84% | [11]; at 11.0 µM 87% | [11]; at 33.0 µM 91% | [11]; [18] 98% | [11]; at 50.0 µM 84.9% | [11]; at 100.0 µM 74% | [12]; at 33.0 µM 88% | [12]; at 100.0 µM 79% | [13]; at 11.0 µM 85% | [13]; at 33.0 µM 95% | [13]; at 100.0 µM 78% | [14]; at 11.0 µM 82% | [14]; at 33.0 µM 92% | [14]; at 100.0 µM 78% | [15]; [18] 91%

CC[C@@]1(OC(=O)CN(C)C)C(=O)OCc2c1cc1n(c2=O)Cc2cc3c(N)cccc3nc2-1
inactive: [1]; at 1.2 µM 53% | [2]; at 1.2 µM 0% | [2]; at 3.7 µM -2% | [2]; at 11.0 µM -1% | [2]; at 33.0 µM 6% | [2]; at 100.0 µM 25% | [3]; at 1.2 µM 7% | [3]; at 3.7 µM 22% | [3]; at 11.0 µM 55% | [4]; at 1.2 µM -2% | [4]; at 3.7 µM 0% | [4]; at 11.0 µM 2% | [4]; at 33.0 µM 20% | [4]; at 100.0 µM 39% | [5]; at 1.2 µM 68% | [5]; at 50.0 µM -17.9% | [6]; at 1.2 µM 0% | [6]; at 3.7 µM 8% | [6]; [17] 22% | [6]; at 11.0 µM 46% | [6]; [18] 22% | [6]; at 50.0 µM 58.4% | [8]; [17] 14% | [8]; [18] 14% | [8]; at 50.0 µM 6.05% | [9]; at 1.2 µM -8% | [9]; at 3.7 µM 1% | [9]; at 11.0 µM 8% | [9]; at 33.0 µM 43% | [10]; [17] 17% | [10]; [18] 17% | [10]; at 50.0 µM 31.1% | [11]; at 1.2 µM -14% | [11]; at 3.7 µM -20% | [11]; [17] 6% | [11]; at 11.0 µM -3% | [11]; at 33.0 µM 20% | [11]; [18] 6% | [11]; at 50.0 µM 0.7% | [11]; at 100.0 µM 59% | [12]; at 1.2 µM -2% | [12]; at 3.7 µM 1% | [12]; at 11.0 µM 3% | [12]; at 33.0 µM 13% | [12]; at 100.0 µM 32% | [13]; at 1.2 µM -1% | [13]; at 3.7 µM -2% | [13]; at 11.0 µM 1% | [13]; at 33.0 µM 28% | [13]; at 100.0 µM 55% | [14]; at 1.2 µM 0% | [14]; at 3.7 µM 4% | [14]; at 11.0 µM 17% | [14]; at 33.0 µM 40% | [14]; at 100.0 µM 64% | [15]; [17] 27% | [15]; [18] 27% | [16]; at 1.2 µM -18% | [16]; at 3.7 µM -5% | [16]; at 11.0 µM 5% | [16]; at 33.0 µM 19% | [16]; at 100.0 µM 51%
active: [1]; at 3.7 µM 75% | [1]; at 11.0 µM 88% | [1]; at 33.0 µM 93% | [1]; at 100.0 µM 95% | [3]; at 33.0 µM 77% | [3]; at 100.0 µM 87% | [5]; at 3.7 µM 82% | [5]; [17] 90% | [5]; at 11.0 µM 91% | [5]; at 33.0 µM 94% | [5]; [18] 90% | [5]; at 100.0 µM 95% | [6]; at 33.0 µM 88% | [6]; at 100.0 µM 96% | [9]; at 100.0 µM 80% | [15]; at 50.0 µM 73.5%
